Reference: the supplement of paper PMC9117331
Structures can show the parent of a compound that is named as a salt.

Experiments:
Settings in all cases: 0.5 µM; time after treatment 48 h; PC9 signalome
PC9 [1] = assay: AKT reporter activity score (signed KS statistic vs DMSO) (signed KS statistic (-1 to 1)); higher = stronger activation of the pathway reporter relative to DMSO
PC9 [2] = assay: RAR reporter activity score (signed KS statistic vs DMSO) (signed KS statistic (-1 to 1)); higher = stronger activation of the pathway reporter relative to DMSO
PC9 [3] = assay: PKC reporter activity score (signed KS statistic vs DMSO) (signed KS statistic (-1 to 1)); higher = stronger activation of the pathway reporter relative to DMSO
PC9 [4] = assay: PKA reporter activity score (signed KS statistic vs DMSO) (signed KS statistic (-1 to 1)); higher = stronger activation of the pathway reporter relative to DMSO
PC9 [5] = assay: p38 reporter activity score (signed KS statistic vs DMSO) (signed KS statistic (-1 to 1)); higher = stronger activation of the pathway reporter relative to DMSO
PC9 [6] = assay: HIF reporter activity score (signed KS statistic vs DMSO) (signed KS statistic (-1 to 1)); higher = stronger activation of the pathway reporter relative to DMSO
PC9 [7] = assay: ERK reporter activity score (signed KS statistic vs DMSO) (signed KS statistic (-1 to 1)); higher = stronger activation of the pathway reporter relative to DMSO
PC9 [8] = assay: JNK reporter activity score (signed KS statistic vs DMSO) (signed KS statistic (-1 to 1)); higher = stronger activation of the pathway reporter relative to DMSO
PC9 [9] = assay: WNT reporter activity score (signed KS statistic vs DMSO) (signed KS statistic (-1 to 1)); higher = stronger activation of the pathway reporter relative to DMSO
PC9 [10] = assay: NFkB reporter activity score (signed KS statistic vs DMSO) (signed KS statistic (-1 to 1)); higher = stronger activation of the pathway reporter relative to DMSO
PC9 [11] = assay: YAP/TAZ reporter activity score (signed KS statistic vs DMSO) (signed KS statistic (-1 to 1)); higher = stronger activation of the pathway reporter relative to DMSO

| Structure (SMILES) | AKT reporter activity score (PC9 [1]) | RAR reporter activity score (PC9 [2]) | PKC reporter activity score (PC9 [3]) | PKA reporter activity score (PC9 [4]) | p38 reporter activity score (PC9 [5]) | HIF reporter activity score (PC9 [6]) | ERK reporter activity score (PC9 [7]) | JNK reporter activity score (PC9 [8]) | WNT reporter activity score (PC9 [9]) | NFkB reporter activity score (PC9 [10]) | YAP/TAZ reporter activity score (PC9 [11]) |
| --- | --- | --- | --- | --- | --- | --- | --- | --- | --- | --- | --- |
| CC(C)n1nc(-c2ccc3oc(N)nc3c2)c2c(N)ncnc21 | -0.075 | 0.0862 | 0.0627 | 0.217 | -0.392 | -0.124 | -0.188 | -0.194 | 0.164 | 0.0979 | 0.144 |
| CN1CC[C@H](c2c(O)cc(O)c3c(=O)cc(-c4ccccc4Cl)oc23)[C@H](O)C1 [Flavopiridol hydrochloride] |  |  |  | -0.608 | -0.475 | 0.353 | -0.633 | -0.208 | 0.153 | 0.123 | 0.371 |
| C#CCC(Cc1cnc2nc(N)nc(N)c2n1)c1ccc(C(=O)N[C@@H](CCC(=O)O)C(=O)O)cc1 (some centres not stated) [Pralatrexate(Folotyn)] | -0.334 | 0.231 | 0.0797 | -0.237 | -0.0729 | 0.149 | -0.257 | 0.0731 | 0.0527 | 0.0639 | 0.223 |
| C=CC(=O)N1CCC[C@@H](n2nc(-c3ccc(Oc4ccccc4)cc3)c3c(N)ncnc32)C1 | -0.461 | 0.562 |  |  | -0.409 | 0.169 | -0.667 | -0.17 | 0.283 |  | 0.322 |
| Cc1[nH]nc2ccc(-c3cncc(OC[C@@H](N)Cc4ccccc4)c3)cc12 | -0.173 | -0.385 | -0.0808 | -0.173 | 0.056 | -0.128 | -0.166 | 0.272 | 0.113 |  | -0.247 |
| COc1ncc(-c2ccc3nccc(-c4ccnnc4)c3c2)cc1NS(=O)(=O)c1ccc(F)cc1F | -0.778 | 0.43 | 0.0478 | -0.254 | -0.499 | 0.0783 | -0.33 | -0.305 | 0.123 | 0.192 | 0.18 |
| C[C@H](NC(=O)Cc1cc(F)cc(F)c1)C(=O)N[C@@H]1C(=O)N(C)c2ccccc2-c2ccccc21 | -0.303 | 0.0626 | 0.0325 | -0.0914 | 0.0414 | -0.0336 | -0.123 | -0.138 | -0.0477 | -0.12 | -0.114 |
| CCn1c(-c2nonc2N)nc2c(C#CC(C)(C)O)ncc(OC[C@H]3CCCNC3)c21 | -0.513 | -0.292 | -0.0561 | 0.119 | -0.189 | -0.224 | 0.134 | 0.058 | 0.151 | 0.0699 | -0.0459 |
| Nc1ncnc2c1c(-c1cnc3[nH]ccc3c1)nn2C1CCCC1 | -0.463 | 0.646 | 0.116 |  | -0.374 | 0.183 | -0.379 | -0.111 | 0.0862 | 0.128 | 0.258 |
| C=CC(=O)Nc1ccc2ncnc(Nc3cccc(Br)c3)c2c1 |  |  |  |  | -0.268 | 0.234 | -0.724 |  |  |  | 0.467 |
| C=CC(=O)Nc1cccc(Oc2nc(Nc3ccc(N4CCN(C)CC4)cc3)ncc2Cl)c1 |  | 0.418 | 0.125 |  | -0.271 | 0.164 | -0.662 | 0.152 | 0.124 | 0.166 | 0.333 |
| C=CC(=O)Nc1cccc(Sc2nc(Nc3ccc(N4CCN(C)CC4)cc3)ncc2Cl)c1 | -0.364 | 0.467 | 0.0576 | -0.418 | -0.318 | 0.106 | -0.698 | 0.15 | 0.172 | 0.174 | 0.338 |
| Cc1c(NC(=O)OC[C@@H]2COCCN2)cn2ncnc(Nc3ccc4c(cnn4Cc4cccc(F)c4)c3)c12 | -0.228 | 0.182 | 0.0831 | 0.0553 | -0.0763 | -0.136 | -0.29 | -0.0881 | 0.0831 | 0.0753 | 0.0967 |
| C[C@@H](Oc1cc(-n2cnc3ccc(CN4CCN(C)CC4)cc32)sc1C(N)=O)c1ccccc1C(F)(F)F | -0.183 | 0.399 |  | 0.141 | 0.183 | 0.347 | -0.139 | 0.0494 | 0.141 | 0.0742 |  |
| Cc1ccc(C(=O)N(CCCN)[C@@H](c2oc3cc(Cl)ccc3c(=O)c2Cc2ccccc2)C(C)C)cc1 |  |  | 0.176 |  | -0.278 | 0.473 | -0.378 | -0.131 |  | 0.169 |  |
| CN(C)C/C=C/C(=O)Nc1cc2c(Nc3ccc(F)c(Cl)c3)ncnc2cc1O[C@H]1CCOC1 [Afatinib (BIBW2992)] | -0.37 |  | 0.191 |  | 0.229 | 0.0949 | -0.615 | 0.173 | 0.34 | 0.208 | 0.397 |
| COc1cccc2c1C(=O)c1c(O)c3c(c(O)c1C2=O)C[C@@](O)(C(C)=O)C[C@@H]3O[C@H]1C[C@H](N)[C@H](O)[C@H](C)O1 [Daunorubicin HCl (Daunomycin HCl)] |  |  |  |  | -0.245 |  | -0.431 | 0.068 | 0.915 | 0.693 |  |
| CCN1CCN(Cc2ccc(-c3cc4c(N[C@H](C)c5ccccc5)ncnc4[nH]3)cc2)CC1 | -0.376 | 0.505 |  | -0.379 | -0.36 | 0.189 | -0.726 | 0.193 | 0.184 | 0.161 | 0.381 |
| CC(C)n1nc(-c2cc3cc(O)ccc3[nH]2)c2c(N)ncnc21 | -0.0564 | -0.222 | -0.0669 | 0.116 | 0.0578 | -0.329 | -0.108 | -0.0693 | 0.0845 | 0.195 | 0.186 |
| COc1ccc(-c2cc3c(C)nc(N)nc3n([C@H]3CC[C@H](OCCO)CC3)c2=O)cn1 | -0.424 | 0.107 | -0.0883 | -0.172 | -0.364 | -0.153 | 0.0981 | -0.166 | 0.0844 | -0.0647 | 0.155 |
| COc1ccc(-c2ccc3c(N4CCOC[C@@H]4C)nc(N4CCOC[C@@H]4C)nc3n2)cc1CO | -0.0864 | -0.11 | 0.0766 |  | -0.297 | -0.151 | -0.211 | -0.189 | 0.13 | 0.178 | 0.166 |
| CC(C)CC(=O)Nc1n[nH]c2c1CN(C(=O)C1CCN(C)CC1)C2(C)C | -0.35 | 0.417 |  | -0.15 | -0.296 | 0.227 | -0.107 | -0.179 | 0.117 | 0.167 | 0.244 |
